This is a sample that favours compounds with a hit; in the whole collection about 2.4% have one here.
Arbovirus inh – antivirals against arbovirus infection; arbovirus infection cell-based antiviral screen; inhibition, % at 10 µM; hit rate 0.37% among 200,000; in the data active = inhibition above about 30%
MEKK3 PB1 HTS – MEKK3-MEK5 PB1 interaction, increase or decrease | hit rate 1.4% among 290,000 | binding response (% of control), % at 10 µM | bead-based flow cytometry, Alexa488-MEK5 binding to MEKK3; actives lie on both sides; 0 = blocked by unlabeled MEK5, 100 = vehicle | Q99759;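 active = binding response more than 3 SD above or below the average of its plate-row segment, actives on both sides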;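 also: Alexa488 bead fluorescence after subtracting the streptavidin-only scavenger bead signal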
Target sequence (Q99759 whole entry, looked up): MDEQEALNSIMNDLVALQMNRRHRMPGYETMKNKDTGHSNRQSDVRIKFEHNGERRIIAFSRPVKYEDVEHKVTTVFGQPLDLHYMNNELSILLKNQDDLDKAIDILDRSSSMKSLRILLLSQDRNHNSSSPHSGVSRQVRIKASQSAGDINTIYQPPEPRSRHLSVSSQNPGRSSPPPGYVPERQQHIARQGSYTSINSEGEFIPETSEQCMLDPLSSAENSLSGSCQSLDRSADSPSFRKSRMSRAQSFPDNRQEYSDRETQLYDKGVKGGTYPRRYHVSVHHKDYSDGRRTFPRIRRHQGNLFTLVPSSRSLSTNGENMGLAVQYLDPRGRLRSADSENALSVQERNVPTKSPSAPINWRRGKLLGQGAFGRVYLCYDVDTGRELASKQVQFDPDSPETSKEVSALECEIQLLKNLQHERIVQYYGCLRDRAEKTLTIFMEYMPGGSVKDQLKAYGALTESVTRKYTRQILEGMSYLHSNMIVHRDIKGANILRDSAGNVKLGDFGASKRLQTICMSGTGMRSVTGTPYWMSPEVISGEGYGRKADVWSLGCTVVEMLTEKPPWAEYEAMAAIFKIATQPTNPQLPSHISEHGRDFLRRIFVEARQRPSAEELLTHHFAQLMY
Pf gamet viab – inhibitors of late stage P. falciparum gametocyte viability | P. falciparum stage V gametocytes, ATP luminescence, 24 h | inhibition, % at 10.9 µM | hit rate 0.065% among 150,000 | AID 743093;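 active = inhibition above the mean plus 3 SD of compounds within the control limits, set per campaign, cut at about 38% in these data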;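 also: 0% = DMSO wells and 100% = medium only without gametocytes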
MEKK2 WT-MEK5 – raises or lowers MEK5 binding to wildtype human MEKK2 PB1 domain; AID 1531; Q9Y2U5; binding response (% of control), % at 10 µM; hit rate 1.1% among 290,000; bead flow cytometry, Alexa488-MEK5 binding to MEKK2 WT; actives lie on both sides; in the data active = binding response below about 67% or above about 130%
MEKK2mut PB1 HTS – signal of MEK5 binding to mutant human MEKK2 PB1 domain; bead flow cytometry, Alexa488-MEK5 binding to MEKK2 mutant; percent response, % at 10 µM; hit rate 0.35% among 290,000; in the data active = percent response above about 24%, passing the limit was not always enough
MEKK2wt confirm – raises or lowers MEK5 binding to wildtype human MEKK2, retest | binding response (% of control), % at 10 µM | shares compounds with MEKK3 PB1 HTS | bead flow cytometry, Alexa488-MEK5 binding to MEKK2 WT; actives lie on both sides | hit rate 2.4% among 5,900; in the data active = binding response below about 16% or above about 210%; inactive = in between
MEKK2mut confirm – signal of MEK5 binding to mutant human MEKK2, retest; bead flow cytometry, Alexa488-MEK5 binding to MEKK2 mutant; percent response, % at 10 µM; shares compounds with MEKK3 PB1 HTS; hit rate 2% among 5,900; AID 1893; in the data active = percent response mostly above about 71%, no sharp cut-off; inactive = mostly below about 38%;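 also: higher means compound restores mutant binding toward wildtype level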
MEKK3-MEK5 inh – confirmation of inhibitors of MEK5 binding to human MEKK3; hit rate 1.8% among 5,900; binding response (% of control), % at 10 µM; shares compounds with MEKK3 PB1 HTS; bead flow cytometry, Alexa488-MEK5 binding to MEKK3; active compounds read low;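 active = binding response below 72% of control, or above a set upper limit, though filed actives all read lower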;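 also: 100% = DMSO only wells and 0% = binding blocked by excess unlabeled MEK5; lower values mean stronger disruption of MEK5 binding to MEKK3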
Starred values were filed as active, the others as inactive; x = not tested or not shown; [ ] = another dose, or the depositor's remark.

SMILES | Arbovirus inh | MEKK3 PB1 HTS | Pf gamet viab | MEKK2 WT-MEK5 | MEKK2mut PB1 HTS | MEKK2wt confirm | MEKK2mut confirm | MEKK3-MEK5 inh
O=C(O)c1cc(S(=O)(=O)NC(CO)C(O)c2ccc([N+](=O)[O-])cc2)ccc1Br (centres undefined) | x | 103 | 5 | 103 | 5 | x | x | x
CC(C)[C@H](NC(=O)N1CCn2c1nc1ccccc12)C(=O)NC1CCCCC1 | x | 95 | x | 94 | -6 | x | x | x
COc1ccc(N=C2S/C(=C\c3ccc(Cl)c([N+](=O)[O-])c3)C(=O)N2CCN(C)C)cc1 | x | 106 | x | 182* | 69* | 135 | 42 | 103
O=C(O)c1ccc(CN2C(=O)CSC2=S)cc1 | 19 | 124* | x | 119 | 5 | 98 | -4 | 98
Cc1cc(C)c2c(=O)[nH]c(SCC(=O)Nc3ccccc3)nc2n1 | -3 | 105 | 10 | 109 | 9 | x | x | x
Cc1c(C(=O)OC(C)C)sc(N)c1C(=O)OC(C)C | -10 | 131* | 11 | 104 | 0 | 102 | -2 | 102
CCOc1ccc(C(C(=O)NC2CCCCC2)N(CCOC)C(=O)c2snc(C(N)=O)c2N)cc1 (centres undefined) | x | 104 | 13 | 108 | 13 | x | x | x
CC(C)NS(=O)(=O)c1ccc(NC(=O)C(C)Oc2ccc(C(=O)c3ccccc3)cc2)cc1 (centres undefined) | -14 | 147* | 8 | 100 | -1 | 97 | -9 | 102
CCCC12CN3CCN(CC(C3)/C1=N\NC(=O)c1ccccc1N)C2 | -1 | 154* | x | 114 | 1 | 99 | -5 | 101
O=C(Nc1cccc(F)c1)NC1CCN(Cc2ccccc2)CC1 | -18 | 96 | -5 | 98 | -5 | x | x | x
CCOc1ccc2nc3cc(NCc4ccc(OC)cc4)ccc3c(N)c2c1 | x | 82*[inhibitor] | x | 163* | 139* | 220* | 170* | 98
O=C1C(=O)N(CCN2CCOCC2)C(c2ccccn2)/C1=C(/O)c1ccccc1 (centres undefined) | -2 | 0.0*[inhibitor] | x | 0.0*[inhibitor] | -27 | 108 | 7 | 108
COCCNC(=O)c1cn(C)c2ccccc2c1=O | 7 | 70*[inhibitor] | 17 | 74 | -14 | 98 | -8 | 96
CCOC(=O)C(NC(=O)NCc1ccc(F)cc1)(OCC)C(F)(F)F (centres undefined) | -5 | 128* | 9 | 107 | 4 | 104 | 1 | 103
COCc1cc(C)nc2sc(C(=O)NCCO)c(-n3cccc3)c12 | 7 | 106 | 6 | 107 | 5 | x | x | x
Cc1ccc(O)c(O)c1 | x | 99 | x | 99 | 1 | x | x | x
COc1ccc(C2NC(c3ccc(OC)cc3OC)C(C)C(=O)C2C)c(OC)c1 (centres undefined) | 4 | 108 | x | 109 | 6 | x | x | x
Cc1oc(-c2ccccc2F)nc1CS(=O)(=O)CC(=O)NCCN1CCCC1 | x | 103 | x | 105 | 0 | x | x | x
O=C(CN1C(=O)COc2ccccc21)c1ccc(Cl)cc1 | 0 | 122* | x | 117 | 5 | 95 | 1 | 102
Cc1cc(C)n2nc(CCCCc3nc4nc(C)cc(C)n4n3)nc2n1 | 2 | 106 | x | 104 | 6 | x | x | x
Cc1sc(NC(=O)CN2CCOCC2)nc1-c1ccc2c(c1)CCN2S(=O)(=O)c1ccccc1 | -14 | 95 | -16 | 95 | 0 | x | x | x
CCOC(=O)c1c(C=O)c2sc(C)cc2n1C | 25 | 100 | -21 | 99 | -2 | x | x | x
O=C(c1ccc(COc2ccc3c(c2)CCC3)o1)N1CCN(c2ccccc2)CC1 | x | 103 | -5 | 103 | 2 | x | x | x
CCc1ccc(N2CC(C(=O)Nc3cc(C)on3)CC2=O)cc1 (centres undefined) | 2 | 92 | 14 | 98 | -1 | x | x | x
CCCc1ccc2oc(C(=O)N(C)CCn3ccnc3C)c(C)c2c1 | x | 113 | x | 117 | 24* | 104 | -2 | 102
SMILES | Arbovirus inh | MEKK3 PB1 HTS | Pf gamet viab | MEKK2 WT-MEK5 | MEKK2mut PB1 HTS | MEKK2wt confirm | MEKK2mut confirm | MEKK3-MEK5 inh
O=C(NC1CCN(C(=O)NCc2ccccc2)CC1)c1cccc(F)c1 | x | 104 | x | 103 | 7 | x | x | x
CCCCn1c(=O)c(-c2ccccc2)c(O)c2ccccc21 | 11 | 131* | x | 129 | 5 | 104 | -4 | 100
Cc1noc(C)c1COc1ccc(C(=O)OCc2nnc(-c3ccc(Cl)cc3)o2)cc1 | 0 | 2.0*[inhibitor] | x | 2.0*[inhibitor] | -21 | 100 | -3 | 103
N#Cc1c(Cl)cccc1N1CCC(C(N)=O)CC1 | x | 91 | 9 | 92 | -7 | x | x | x
CCOC(=O)c1c(C)[nH]c(C)c1C(=O)CSc1nc2ccccc2n1CC | 11 | 135* | x | 102 | 0 | 102 | -3 | 100
CC1CCc2c(sc3nc(CSc4nnnn4C)[nH]c(=O)c23)C1 (centres undefined) | x | 101 | 14 | 101 | 2 | x | x | x
CCCC(=O)NC(NC(=S)Nc1ccc(S(N)(=O)=O)cc1)C(Cl)(Cl)Cl (centres undefined) | -1 | 131* | -17 | 107 | 0 | 102 | 5 | 104
COc1cc(/C=N/N2CCOCC2)ccc1OC(=O)c1ccco1 | -3 | 49*[inhibitor] | 12 | 52 | -17 | 95 | -7 | 98
Fc1ccc(CSc2ccc(-c3ccc4c(c3)OCO4)nn2)cc1 | -40 | 135* | x | 105 | 0 | 105 | 7 | 104
Cc1cc(NC(=O)CSc2nc(-c3cccs3)cc(C(F)(F)F)n2)no1 | -22 | 89 | x | -7.0*[inhibitor] | -35 | 96 | 0 | 100
CN1CCN(CCCCOc2ccccc2C=O)CC1 | -32 | 128* | x | 200* | 28 | 172 | 47 | 105
Cc1ccc(N2C(=O)C3C(C2=O)N2CCCN2C3c2ccccc2)cc1C (centres undefined) | 3 | 101 | -8 | 99 | 0 | x | x | x
O=C(Cn1cnc2c(nnn2Cc2ccc(F)cc2)c1=O)Nc1ccccc1 | x | 107 | -13 | 105 | -1 | x | x | x
Cc1ccc(C(=O)COC(=O)c2c(C)cc(=O)oc2C)cc1[N+](=O)[O-] | -5 | 160* | x | 106 | 1 | 105 | 8 | 102
Cc1cccc(C(=O)N[C@H](C(=O)Nc2nc3ccccc3[nH]2)C(C)C)c1 | -10 | 132* | -24 | 120 | 5 | 99 | -5 | 102
C#CCN1C(=O)C(O)(CC(=O)c2cccc(OC)c2)c2ccccc21 (centres undefined) | -16 | 1.0*[inhibitor] | x | 1.0*[inhibitor] | -18 | 108 | 6 | 103
CCC(=O)Nc1ccc(-c2nnc(SCC(=O)N3CCCCC3)n2C)cc1 | 2 | 2.0*[inhibitor] | x | 1.0*[inhibitor] | -15 | 103 | 1 | 108
c1ccc2c(Nc3ccc4c(c3)OCCO4)c3c(nc2c1)CCCC3 | -1 | 99 | 4 | 114 | 5 | x | x | x
Cn1c(=O)oc2cc(S(=O)(=O)N3CCN(c4ccccc4)CC3)ccc21 | -5 | 103 | 0 | 108 | 3 | x | x | x
C/C=C/C(=O)Nc1nnc(-c2ccccc2C)s1 | 0 | 98 | 8 | 82 | -9 | x | x | x
